Source: PubChem
IL-1B inflam inh = blocks inflammasome-driven IL-1 beta release | THP-1 LPS/ATP IL-1B secretion, AlphaLISA, 16 h; active compounds read low | activity change, % at 57.5 µM | 360,000 tested, 4.7% active | AID 743279; in the data active = activity change below about -50%; inconclusive = mostly about -30% to -49%
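THP-1 cells pretreated 1 hr with compounds (up to 57.5 uM final), then stimulated with LPS (250 ng/mL final) plus ATP (1.25 mM final); secreted IL-1B measured by AlphaLISA after 16 hr, decreased signal indicating inhibition.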
Gal4-VP16 FLuc = inhibits Gal4-VP16 luciferase reporter, ROR gamma counter-screen. Drosophila S2 Gal4-VP16 UAS-luciferase, luminescence, 20 h. Potency, µM (series often up to 53.6 µM), usual class: inhibitors. 310,000 tested, 3.5% active. AID 2546;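 note: Gal4-VP16 expression switched on by copper sulfate through the metallothionein promoter; nearly all actives have a fitted effect of over 50% in size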
DT40 TDP1 CPT = DT40-hTDP1 cell growth loss with CPT. chicken DT40 Tdp1-/-;hTDP1 cells + 20 nM CPT, ATP luminescence, 48 h. Potency, µM (titrated, usually from 46.2 µM), usual class: inhibitors. 420,000 tested, 12% active. AID 686979; note: nearly all actives have a fitted effect of over 55% in size
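Chicken DT40 Tdp1-/- cells complemented with human TDP1, 400 cells/well, exposed to compounds plus 20 nM camptothecin for at least 48 h at 37 C; viability read as ATP content by CellTiter-Glo luminescence.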
RORgamma inh = blocks mouse ROR gamma transcriptional activity | P51450 | Drosophila S2 Gal4-RORgamma UAS-luciferase reporter, 20 h | Potency, µM (highest dose often 53.6 µM), hits mostly inhibitors | 310,000 tested, 5.4% active; note: nearly all actives have a fitted effect of over 60% in size
Target sequence (P51450 whole entry, looked up, the tested form may be a part): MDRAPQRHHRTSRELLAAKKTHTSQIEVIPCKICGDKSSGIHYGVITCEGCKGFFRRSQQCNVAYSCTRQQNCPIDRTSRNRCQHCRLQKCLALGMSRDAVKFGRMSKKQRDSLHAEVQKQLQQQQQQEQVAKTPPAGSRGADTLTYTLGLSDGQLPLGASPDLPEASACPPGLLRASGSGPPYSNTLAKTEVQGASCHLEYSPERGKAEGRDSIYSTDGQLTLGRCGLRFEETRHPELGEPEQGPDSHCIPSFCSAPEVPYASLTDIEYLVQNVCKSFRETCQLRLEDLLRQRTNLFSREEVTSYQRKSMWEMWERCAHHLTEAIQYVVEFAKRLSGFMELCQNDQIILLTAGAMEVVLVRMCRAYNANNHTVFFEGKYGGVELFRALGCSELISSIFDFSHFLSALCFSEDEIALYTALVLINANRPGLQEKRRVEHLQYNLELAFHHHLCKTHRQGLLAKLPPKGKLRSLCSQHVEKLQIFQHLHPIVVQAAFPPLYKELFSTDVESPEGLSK
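Stable Schneider cell line, Gal4 DNA-binding domain fused to ROR gamma, UAS-luciferase. Cmpd 1 hr RT → CuSO4 700 uM final → 20 hr RT → luciferase reagent 10 min → luminescence.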
TDP1 cell noCPT = qHTS for Inhibitors of human tyrosyl-DNA phosphodiesterase 1 (TDP1): qHTS in cells in absence of CPT. DT40 Tdp1-/- hTDP1 cells, no CPT, ATP luminescence, 48 h. Potency, µM (top dose mostly 46.2 µM), usual class: inhibitors. 420,000 tested, 15% active. AID 686978, 2013; note: nearly all actives have a fitted effect of over 55% in size
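Growth of hTDP1-complemented DT40 Tdp1-knockout cells is measured by ATP luminescence after at least 48 hr compound exposure at 37 °C, with DMSO substituting for the 20 nM CPT used in the parallel screen.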
LDHA block = blocks human lactate dehydrogenase A; P00338; purified LDHA, NADH/diaphorase-resazurin fluorescence; active compounds read low; activity change, % (values are at about 110 or 230 µM); 480,000 tested, 0.15% active; AID 1347041; in the data active = activity change below about -30%; inconclusive = mostly about -25% to -30%
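Resorufin fluorescence (ex540/em590), read at 0 and 20 min after diaphorase/resazurin addition, reports the NADH left after a 5 min room-temperature reaction of 2 nM human LDH5 with 0.06 mM NADH and 0.2 mM pyruvate.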
Each line names hits and unclear results; the compound was inactive in the other large screens. Only some compounds are listed: those with a hit (about 18% of all), similar ones and a draw of the others. Unless noted, calls come from the whole dose curve; as a rule, active = well fitted curve in the direction sought with a large enough effect; inconclusive = small, poorly fitted or top-dose-only effect, or another doubt; inactive = no such curve, though single readings can be large; an effect the other way counts as inactive or inconclusive.

CN(C)c1ccc(-c2ccnc3c2CC(C)(C(=O)Nc2cccc(OC(F)(F)F)c2)O3)cc1 (stereo unspecified)	none (no result: Gal4-VP16 FLuc, RORgamma inh)
Cc1cc2cc(CN(CC3CCCO3)C(=S)Nc3ccccc3)c(=O)[nH]c2cc1C (stereo unspecified)	DT40 TDP1 CPT 6.5µM, TDP1 cell noCPT 5.8µM
CC(CCc1ccccc1)NC(=O)C1CCCN(C(=O)c2cc3sccc3n2C)C1 (stereo unspecified)	DT40 TDP1 CPT 18µM, RORgamma inh inconclusive, TDP1 cell noCPT 15µM
COc1cccc(OCc2cc(C(=O)NC3CCOCC3)no2)c1	none
COCCNC(=O)C1(C)CCN(C(=O)c2ccc3c(c2)C(C)(C)CCC3(C)C)C1 (stereo unspecified)	DT40 TDP1 CPT inconclusive, TDP1 cell noCPT 26µM (no result: Gal4-VP16 FLuc, RORgamma inh)
O=C1CC(C(=O)NOCc2ccccc2)c2ccccc2N1 (stereo unspecified)	none (no result: IL-1B inflam inh, Gal4-VP16 FLuc, DT40 TDP1 CPT, RORgamma inh, TDP1 cell noCPT)
Cc1cc(C)c2c(C)c(C(=O)NCC(c3ccco3)N3CCOCC3)oc2c1 (stereo unspecified)	none (no result: IL-1B inflam inh, Gal4-VP16 FLuc, DT40 TDP1 CPT, RORgamma inh, TDP1 cell noCPT)
COc1cc(-n2c(-c3ccccc3)n[nH]c2=S)c(OC)cc1Cl	RORgamma inh 5µM
COc1cccc(C2=CC(c3cccc(OC)c3OC)n3nnnc3N2)c1 (stereo unspecified)	DT40 TDP1 CPT 11.6µM, RORgamma inh 3.16µM, TDP1 cell noCPT 16.4µM
Cc1ccn2cc(CSc3ccccc3)nc2c1	Gal4-VP16 FLuc 8.91µM, DT40 TDP1 CPT inconclusive, RORgamma inh 12.6µM, TDP1 cell noCPT inconclusive
CCCCOc1ccc(CONS(=O)(=O)c2ccc(NC(C)=O)cc2)cc1Cl	IL-1B inflam inh -103, DT40 TDP1 CPT 13µM, TDP1 cell noCPT 15µM
Fc1ccc(-c2cc3nc(-c4ccccc4)cc(N4CCOCC4)n3n2)cc1	DT40 TDP1 CPT 13µM, TDP1 cell noCPT 23.1µM
Cc1nn2c(Nc3ccccc3)c3c(nc2c1-c1ccccc1)CCC3	Gal4-VP16 FLuc 5µM, DT40 TDP1 CPT inconclusive, RORgamma inh 2.8µM, TDP1 cell noCPT inconclusive
O=C(CSc1nc2ccc(Cl)cc2[nH]1)NC1CCCC1	none
C=CC#CCCCc1ccc(OC(=O)c2ccc(C(=O)Oc3ccc(CCCC#CC=C)cc3C)cc2)c(C)c1	none (no result: IL-1B inflam inh, Gal4-VP16 FLuc, DT40 TDP1 CPT, RORgamma inh, TDP1 cell noCPT)
COC(CNC(=O)CC(C)C)c1ccccc1 (stereo unspecified)	none (no result: IL-1B inflam inh, Gal4-VP16 FLuc, DT40 TDP1 CPT, RORgamma inh, TDP1 cell noCPT)
Cc1ccc(-c2c[n+](CC(=O)c3ccc(Br)cc3)c3n2CCCCC3)cc1	IL-1B inflam inh -94.7, Gal4-VP16 FLuc inconclusive, DT40 TDP1 CPT 1.46µM, TDP1 cell noCPT 1.64µM
OC(C#CCN1CCOCC1)c1ccccc1 (stereo unspecified)	none (no result: IL-1B inflam inh, Gal4-VP16 FLuc, DT40 TDP1 CPT, RORgamma inh, TDP1 cell noCPT)
Cc1oc(-c2ccccc2)nc1CC(=O)NCC1CCCO1 (stereo unspecified)	none (no result: IL-1B inflam inh, Gal4-VP16 FLuc, DT40 TDP1 CPT, RORgamma inh, TDP1 cell noCPT)
COc1cccc(CN(C)C(=O)c2cc(COc3ccc(-n4cncn4)cc3)on2)c1	DT40 TDP1 CPT 20.6µM, RORgamma inh inconclusive, TDP1 cell noCPT 18.4µM
O=C(c1cc(COc2ccc3ncccc3c2)on1)N1CCCCCC1	Gal4-VP16 FLuc inconclusive, DT40 TDP1 CPT 4.11µM, RORgamma inh inconclusive, TDP1 cell noCPT 2.59µM
CCc1c(-c2ccc(OC)cc2)ncn1Cc1cccc(-c2ccccc2)c1	DT40 TDP1 CPT 7.31µM, TDP1 cell noCPT 4.61µM (no result: Gal4-VP16 FLuc, RORgamma inh)
Cc1ccc(S(=O)(=O)N(CC(=O)NCCc2ccccc2)Cc2c(F)cccc2Cl)cc1	none (no result: IL-1B inflam inh, Gal4-VP16 FLuc, DT40 TDP1 CPT, RORgamma inh, TDP1 cell noCPT)
CC(=O)Nc1ccc(S(=O)(=O)N2CCN(C(=O)c3ncoc3-c3ccccc3)CC2)cc1	DT40 TDP1 CPT inconclusive, TDP1 cell noCPT 12µM
Cc1nn2c(NCCCN(C)C)c3c(nc2c1-c1ccccc1)CCCC3	DT40 TDP1 CPT inconclusive, RORgamma inh inconclusive, TDP1 cell noCPT inconclusive
COc1ccc(CNc2ncncc2-c2cccnc2)c(OC)c1	none (no result: IL-1B inflam inh, LDHA block)
O=C(NCC(c1ccccc1)N1CCCC1)c1nn(-c2ccccc2)c(=O)c2ccccc12 (stereo unspecified)	none (no result: IL-1B inflam inh, Gal4-VP16 FLuc, DT40 TDP1 CPT, RORgamma inh, TDP1 cell noCPT)
CCCc1cc2c(=O)c(-c3ccc4c(c3)OCCO4)coc2cc1OC(=O)c1ccco1	Gal4-VP16 FLuc inconclusive, DT40 TDP1 CPT inconclusive, TDP1 cell noCPT inconclusive
COc1cccc(C2CCCN2C(=O)NCCn2ccnc2)c1 (stereo unspecified)	none (no result: IL-1B inflam inh, Gal4-VP16 FLuc, DT40 TDP1 CPT, RORgamma inh, TDP1 cell noCPT)
CC(=O)Nc1ccc(S(=O)(=O)N(C)c2ccc(OCC(=O)Nc3ccccc3C(C)=O)cc2)cc1	DT40 TDP1 CPT 18µM, TDP1 cell noCPT 21µM (no result: Gal4-VP16 FLuc, RORgamma inh)
COc1ccc(N=c2scc(-c3ccc(OC)cc3)n2CCO)cc1	IL-1B inflam inh inconclusive, DT40 TDP1 CPT 20.6µM, RORgamma inh inconclusive, TDP1 cell noCPT 9.2µM
